Assay results taken from PubChem BioAssay.
Results filed as inconclusive are left out. Active and inactive are the calls of the source.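 How the source made its calls, unless noted: active means growth inhibition above 25% in both replicates, a cutoff set 3 SD above the mean; inconclusive means above 25% in only one replicate; inactive means the rest.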

Columns and labels:
[1] = Her2 expression decrease, cell viability multiplex – SKBR3 breast tumor cells, AlphaScreen, ATP viability, primary screen (AID 461;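 active means Her2 level under about 52% in both replicate screens, with viability over 70% of control, limit read from the data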;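 on Her2 level: lower value means less Her2 protein in the cells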;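 on viability: percent of carrier control wells set as 100% viability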); conditions: SKBR3 Her2 protein level, 18-24 h, measured here: SKBR3 viability, ATP luminescence, at 10 µM
[2] = biological target: Receptor tyrosine-protein kinase erbB-2 (Homo sapiens) (UniProt P04626); test: as above; conditions: 18-24 h, at 10 µM, stronger effect = lower value
[3] = reduced viability of SK-BR-3 breast cancer cells – cell-based, 24 h, human, pilot screen (AID 572;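 active means viability at or below 10% of carrier control in both of two separate runs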;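 further: compound exposure lasted between 18 and 24 h rather than exactly 24 h; 100% = carrier-treated control wells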); conditions: SK-BR-3 viability, CellTiter-Glo luminescence, at 10 µM, stronger effect = lower value
[4] = HUVEC growth inhibition – cell-based, human, primary screen (AID 575;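 active means viability at or below 30% in both replicate assays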;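 further: 100% = median of untreated cell wells with 0.1% DMSO on each plate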); conditions: HUVEC proliferation, CellTiter-Glo luminescence, 72 h; at 10 µM; stronger effect = lower value
[5] = H69AR cell proliferation blockers – human, duplicate replicates, primary screen (AID 580;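 active means viability at or under a set limit in both replicates, limit being median viability minus 3 SD, cut at about 48% in these data, passing the limit was not always enough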;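 further: 100% = mean luminescence of untreated wells and 0% = no signal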); conditions: H69AR lung tumor cells viability, ATP luminescence, 72 h; at 10 µM; stronger effect = lower value
[6] = MRP1 drug-resistance reversers in H69AR cells – cell-based, doxorubicin co-treatment, pilot screen (AID 601;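 active means viability loss from added drug above about 55%, and viability with drug at most 40%, in both replicates, limit read from the data, passing the limit was not always enough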); conditions: CellTiter-Glo, 72 h, at 10 µM; for differential viability (reversal): stronger effect = higher value
[7] = yeast transport mutant growth inhibition pilot in 384-well plates, post-Golgi transport modulator project (AID 636; in the data active means inhibition above about 31%); conditions: absorbance 615 nm, about 18 h, stronger effect = higher value
[8] = growth suppression of yeast trafficking mutant, preliminary HTS, modulators of trafficking downstream of Golgi apparatus project, 1536-format plate, OD 615 nm (AID 637; in the data active means inhibition above about 30%); conditions: yeast transport mutant growth, absorbance 615 nm, 18 h; stronger effect = higher value
[9] = S. cerevisiae growth inhibition in permissive medium (OD615), pilot counter-assay for S. cerevisiae lifespan shortening project, permissive growth control (AID 705); conditions: OD615, 24 h, at 10 µM, stronger effect = higher value
[10] = S. cerevisiae growth inhibition in restrictive medium, OD615, pilot screen, restrictive growth control, yeast lifespan reduction project (AID 706;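 active means growth inhibition above a set limit, 3 SD over mean compound inhibition, in both replicates, cut at about 43% in these data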;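 further: modified DeaD lifespan yeast strain shifted to restrictive glucose medium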); conditions: OD615, 48 h, at 10 µM, stronger effect = higher value
[11] = doxorubicin toxicity protection in MRP-1 cells – H69AR cells, CellTiter-Glo, duplicate, MRP-1 activator project, pilot screen (AID 807;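 active means viability increase at or above a cutoff of the median across tested compounds plus 3 SD, cut at about 8.5% in these data, passing the limit was not always enough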;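 further: compound pretreatment 18-22 h then 72 h combined with doxorubicin; 0% = doxorubicin alone and 100% = vehicle without doxorubicin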); conditions: H69AR viability with doxorubicin, CellTiter-Glo luminescence; at 10 µM; stronger effect = higher value
[12] = viability of HCT116 without oncogenic beta-catenin – human colon tumor cells, pilot screen (AID 823;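 active means cell viability at or below a set limit in both duplicate runs, the limit being the all-compound median minus 4 SD, cut at about 23% in these data, passing the limit was not always enough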;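 further: 0% = wells killed by 20 µM Hyamine and 100% = untreated DMSO cell wells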); conditions: HCT116 beta-catenin knockout viability, CellTiter-Glo, 60 h; at 10 µM; stronger effect = lower value
[13] = viability of PTEN-null HCT116 cells – cell-based, HCT116 clonal line, CellTiter-Glo, pilot screen (AID 824;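 active means viability at or below 27.92% in each of two runs, the all-compound median minus 4 SD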;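 further: 0% = 20 µM Hyamine control and 100% = vehicle cell control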); conditions: HCT116 PTEN-deleted viability, 60 h, at 10 µM, stronger effect = lower value
[14] = RAM pathway blockade in budding yeast – dse1pr::URA3 reporter, 5-FOA selection, pilot screen (AID 869;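 active means inhibition over a set limit, the all-compound mean plus 3 SD, in both replicate runs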;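 further: 0% = DMSO wells with no growth and 100% = 10 µM 1-NA-PP1 with full growth; RAM network block rescues cells from 5-FOA so hits raise OD615 growth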); conditions: S. cerevisiae dse1pr::URA3 5-FOA growth, OD615, 2 d; at 10 µM; stronger effect = higher value; strain carries analog-sensitive mutant Cbk1 kinase
[15] = RAM signaling pathway blockade in yeast – S. cerevisiae, Pdr1DBD-CYC8 efflux-inhibited sensitized strain, primary screen (AID 1298;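 active means RAM network inhibition above 8.4% in each of two replicates, 3 SD over the compound average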;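 further: 0% = DMSO untreated cells without growth and 100% = 10 µM 1-NA-PP1 full growth; higher means more yeast growth rescued from 5-FOA killing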); conditions: S. cerevisiae cbk1-as DSE1-URA3 strain, 5-FOA growth OD615, 2 d; at 50 µM; stronger effect = higher value
[16] = H69AR cells + 2 uM doxorubicin, measured here: viability with 2 uM doxorubicin, stronger effect = lower value
[17] = H69AR cells, compound alone cytotoxicity

Chain of Receptor tyrosine-protein kinase erbB-2 (Homo sapiens) (P04626 whole entry, looked up): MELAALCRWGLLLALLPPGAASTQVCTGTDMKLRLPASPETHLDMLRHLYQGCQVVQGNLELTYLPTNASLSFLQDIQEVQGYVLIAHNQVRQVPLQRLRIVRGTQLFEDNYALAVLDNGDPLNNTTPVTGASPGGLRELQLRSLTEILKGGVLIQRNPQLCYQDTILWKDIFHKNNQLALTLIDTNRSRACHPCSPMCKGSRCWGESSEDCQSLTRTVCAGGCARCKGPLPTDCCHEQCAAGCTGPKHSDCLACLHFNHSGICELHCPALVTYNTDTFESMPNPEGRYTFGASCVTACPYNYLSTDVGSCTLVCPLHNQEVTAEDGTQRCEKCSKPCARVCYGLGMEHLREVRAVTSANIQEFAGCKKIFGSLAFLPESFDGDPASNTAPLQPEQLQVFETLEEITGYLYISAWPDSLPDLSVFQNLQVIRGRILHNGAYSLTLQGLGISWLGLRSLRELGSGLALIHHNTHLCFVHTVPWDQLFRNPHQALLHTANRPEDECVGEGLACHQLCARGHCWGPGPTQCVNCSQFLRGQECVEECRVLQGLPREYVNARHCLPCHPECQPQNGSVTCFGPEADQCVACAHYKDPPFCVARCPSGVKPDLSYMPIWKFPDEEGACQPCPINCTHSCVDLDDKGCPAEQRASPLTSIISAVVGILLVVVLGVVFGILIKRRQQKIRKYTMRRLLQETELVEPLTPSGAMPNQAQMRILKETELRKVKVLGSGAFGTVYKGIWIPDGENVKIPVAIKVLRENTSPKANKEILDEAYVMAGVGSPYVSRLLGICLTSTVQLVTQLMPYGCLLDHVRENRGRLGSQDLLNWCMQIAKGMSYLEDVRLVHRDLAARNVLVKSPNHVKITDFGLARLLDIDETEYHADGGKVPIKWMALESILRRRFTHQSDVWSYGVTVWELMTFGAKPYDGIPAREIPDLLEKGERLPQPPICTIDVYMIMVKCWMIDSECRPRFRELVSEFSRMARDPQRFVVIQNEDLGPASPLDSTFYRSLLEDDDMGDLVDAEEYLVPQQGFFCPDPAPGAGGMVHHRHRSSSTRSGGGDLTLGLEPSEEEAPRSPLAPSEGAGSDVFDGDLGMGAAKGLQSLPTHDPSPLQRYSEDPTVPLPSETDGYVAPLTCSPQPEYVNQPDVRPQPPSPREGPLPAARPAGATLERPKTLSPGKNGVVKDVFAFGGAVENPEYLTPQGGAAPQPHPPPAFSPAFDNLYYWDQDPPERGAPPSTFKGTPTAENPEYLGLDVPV

CCc1ccccc1NC(=O)c1cnc2n(c1=O)CCS2
inactive: Her2 level [2] 90% | viability [3] 90.5% | viability [4] 95% | viability [5] 91.6% | differential viability (reversal) ([6]; H69AR cells + 2 uM doxorubicin) 3.48% | inhibition [7] -1.33% | inhibition [8] -4.26% | growth inhibition [9] -7.06% | growth inhibition [10] 1.6% | viability increase [11] 3.48% | viability [12] 90.9% | viability [13] 97% | inhibition [14] 1.32% | RAM network inhibition [15] 5.66%
88.1%: viability [6, 16]
91.6%: viability [6, 17]
90.5%: viability [1]

CCOc1ccc(N2C(=O)CC(N3CC(C)OC(C)C3)C2=O)cc1 (stereo not given)
inactive: Her2 level [2] 93% | viability [3] 97% | viability [4] 100% | viability [5] 89.2% | differential viability (reversal) ([6]; H69AR cells + 2 uM doxorubicin) -2.21% | inhibition [7] -3.72% | inhibition [8] 1.33% | growth inhibition [9] -17.2% | growth inhibition [10] -10.4% | viability increase [11] -1.01% | viability [12] 105% | viability [13] 98.8% | inhibition [14] 1.47% | RAM network inhibition [15] 2.33%
89.2%: viability [6, 17]
91.4%: viability [6, 16]
97%: viability [1]

CC(C)Sc1nc2c(c(=O)n1-c1ccc(F)cc1)SCC2
114%: viability [1]
88.5%: viability [6, 17]
81.1%: viability [6, 16]
inactive: Her2 level [2] 124% | viability [3] 114% | viability [4] 87.6% | viability [5] 88.5% | differential viability (reversal) ([6]; H69AR cells + 2 uM doxorubicin) 7.33% | inhibition [7] -4.27% | inhibition [8] -4.35% | growth inhibition [9] -4.45% | growth inhibition [10] -19.7% | viability increase [11] -2.6% | viability [12] 84.6% | viability [13] 87.1% | inhibition [14] 0.61% | RAM network inhibition [15] 7.83%

CC(=O)Nc1ccc(S(=O)(=O)N2CCN(C(=O)CCC3CCCC3)CC2)cc1
103%: viability [6, 16]
84%: viability [1]
inactive: Her2 level [2] 98.5% | viability [3] 84% | viability [4] 99% | viability [5] 92.9% | differential viability (reversal) ([6]; H69AR cells + 2 uM doxorubicin) -9.75% | inhibition [7] -1.2% | inhibition [8] -4.35% | growth inhibition [9] 0.295% | growth inhibition [10] -1.04% | viability increase [11] -2.79% | viability [12] 78.7% | viability [13] 81.8% | inhibition [14] 0.505% | RAM network inhibition [15] 2.16%
92.9%: viability [6, 17]

CC(=O)Nc1cccc(Oc2nc(C)cc(C)c2C#N)c1
91.7%: viability [6, 16]
87.3%: viability [6, 17]
inactive: Her2 level [2] 106% | viability [3] 96.5% | viability [4] 94.1% | viability [5] 87.3% | differential viability (reversal) ([6]; H69AR cells + 2 uM doxorubicin) -4.33% | inhibition [7] -2% | inhibition [8] 0.5% | growth inhibition [9] -17.1% | growth inhibition [10] -19.5% | viability increase [11] 2.21% | viability [12] 107% | viability [13] 102% | inhibition [14] 1.34% | RAM network inhibition [15] 0.78%
96.5%: viability [1]

CC(=O)NC(CCS(C)(=O)=O)C(=O)Nc1cccc(C)c1C (stereo not given)
89.5%: viability [1]
75.9%: viability [6, 17]
91.3%: viability [6, 16]
inactive: Her2 level [2] 93.5% | viability [3] 89.5% | viability [4] 86.8% | viability [5] 75.9% | differential viability (reversal) ([6]; H69AR cells + 2 uM doxorubicin) -15.4% | inhibition [7] -5.2% | inhibition [8] 4.33% | growth inhibition [9] -7.1% | growth inhibition [10] -8.2% | viability increase [11] 0.19% | viability [12] 105% | viability [13] 100% | inhibition [14] 0.395% | RAM network inhibition [15] 3.33%

COc1cc(NC(=O)C2C3C=CC(C3)C2C(=O)O)c(OC)cc1Cl (stereo not given)
86%: viability [1]
93.9%: viability [6, 16]
inactive: Her2 level [2] 95% | viability [3] 86% | viability [4] 98.4% | viability [5] 98.3% | differential viability (reversal) ([6]; H69AR cells + 2 uM doxorubicin) 4.4% | inhibition [7] -2.16% | inhibition [8] -3.61% | growth inhibition [9] -4.4% | growth inhibition [10] -20.4% | viability increase [11] -1.99% | viability [12] 101% | viability [13] 91.8% | inhibition [14] 2.7% | RAM network inhibition [15] 1.54%
98.3%: viability [6, 17]

CCC(C)NC(=O)c1cn(CC)c2ccc(S(=O)(=O)N(C)C)cc2c1=O (stereo not given)
90.6%: viability [6, 16]
87%: viability [1]
inactive: Her2 level [2] 84% | viability [3] 87% | viability [4] 85.7% | viability [5] 78.9% | differential viability (reversal) ([6]; H69AR cells + 2 uM doxorubicin) -11.6% | inhibition [7] -4.53% | inhibition [8] -2.33% | growth inhibition [9] 2.96% | growth inhibition [10] 14.4% | viability increase [11] -2.73% | viability [12] 92.4% | viability [13] 93.4% | inhibition [14] -0.32% | RAM network inhibition [15] 1.7%
78.9%: viability [6, 17]

COCCN(CCOC)c1ncnc2c1cnn2-c1ccccc1
112%: viability [1]
93.5%: viability [6, 16]
inactive: Her2 level [2] 99% | viability [3] 112% | viability [4] 88.4% | viability [5] 86.6% | differential viability (reversal) ([6]; H69AR cells + 2 uM doxorubicin) -6.92% | inhibition [7] -4.8% | inhibition [8] 4.33% | growth inhibition [9] -5.8% | growth inhibition [10] 1.92% | viability increase [11] 1.43% | viability [12] 107% | viability [13] 98.5% | inhibition [14] 0.505% | RAM network inhibition [15] 3.39%
86.6%: viability [6, 17]

O=C(c1cccs1)N1CCc2ccccc21
94%: viability [6, 17]
110%: viability [1]
inactive: Her2 level [2] 82% | viability [3] 110% | viability [4] 83% | viability [5] 94% | differential viability (reversal) ([6]; H69AR cells + 2 uM doxorubicin) 14.6% | inhibition [7] -5.47% | inhibition [8] 0.97% | growth inhibition [9] 1.98% | growth inhibition [10] 1.57% | viability increase [11] -1.9% | viability [12] 96.3% | viability [13] 95.8% | inhibition [14] 1.48% | RAM network inhibition [15] 1.66%
79.5%: viability [6, 16]
